Where “and” joins values, the source holds several entries; their conditions need not be identical. Equal values may be shown once. Inconclusive results are not listed. Calls of active or inactive are those of the source. Unless noted, calls follow the shape of the dose curve; as a rule, active = well fitted curve in the direction sought with a large enough effect in the repeat runs; inconclusive = weak or mixed curves; inactive = no such curve, though single readings can be large; an effect the other way counts as inactive or inconclusive.
What was measured:
[1] = target: Progesterone receptor (Homo sapiens) (UniProt P06401); experiment: qHTS assay to identify small molecule antagonists of the progesterone receptor (PR) signaling pathway (AID 1346795; active = well fitted inhibition curve with a large enough effect in the signal ratio in the repeat runs, not every such curve was filed as active; the % refers to the signal ratio; also: potency is read from the fitted curve at half-maximal effect)
Progesterone receptor (Homo sapiens), sequence (P06401 whole entry, looked up): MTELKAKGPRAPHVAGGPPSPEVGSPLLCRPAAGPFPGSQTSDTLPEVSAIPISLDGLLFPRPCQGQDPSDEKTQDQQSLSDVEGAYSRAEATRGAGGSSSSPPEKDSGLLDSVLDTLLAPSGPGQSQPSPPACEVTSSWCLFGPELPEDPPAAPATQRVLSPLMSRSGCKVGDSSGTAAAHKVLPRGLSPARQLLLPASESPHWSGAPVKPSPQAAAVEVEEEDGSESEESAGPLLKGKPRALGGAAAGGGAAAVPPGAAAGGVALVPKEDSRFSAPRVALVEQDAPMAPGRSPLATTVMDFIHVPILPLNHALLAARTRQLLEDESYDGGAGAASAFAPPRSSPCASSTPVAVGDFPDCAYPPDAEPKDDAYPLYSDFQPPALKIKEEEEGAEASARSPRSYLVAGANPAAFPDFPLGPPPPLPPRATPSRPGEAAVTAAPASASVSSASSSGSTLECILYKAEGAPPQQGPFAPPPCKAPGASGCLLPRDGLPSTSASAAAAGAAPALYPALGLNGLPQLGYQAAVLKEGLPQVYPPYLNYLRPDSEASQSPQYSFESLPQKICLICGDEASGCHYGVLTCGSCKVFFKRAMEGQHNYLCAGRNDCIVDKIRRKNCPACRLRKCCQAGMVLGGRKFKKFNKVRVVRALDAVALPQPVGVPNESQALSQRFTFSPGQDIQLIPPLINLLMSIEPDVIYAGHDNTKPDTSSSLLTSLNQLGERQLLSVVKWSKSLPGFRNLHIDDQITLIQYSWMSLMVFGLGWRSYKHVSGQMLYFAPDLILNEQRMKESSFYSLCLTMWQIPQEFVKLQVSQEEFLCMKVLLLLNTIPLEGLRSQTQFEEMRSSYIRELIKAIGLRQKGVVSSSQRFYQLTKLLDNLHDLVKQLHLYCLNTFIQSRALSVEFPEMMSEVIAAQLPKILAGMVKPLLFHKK
Procedure, shortened: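 Fluorescence intensity measured 2 hr after adding beta-lactamase FRET substrate to PR-UAS-bla HEK293T cells that had been co-treated 16 hr with compound and 1 nM R5020 (final concentration) in 2% charcoal-stripped FBS.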

[2] = qHTS assay to identify small molecule antagonists of the progesterone receptor (PR) signaling pathway - cell viability counter screen (AID 1346798); also: nearly all actives have a fitted effect of over 50% in size; also: potency is read from the fitted curve at half-maximal effect
Procedure, shortened: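 CellTiter-Glo luminescence; PR-UAS-bla HEK293T, 3,000 cells/well; compound + R5020, 16 hr, 37C/5% CO2; 30 min RT before read.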

[3] = qHTS assay to identify small molecule antagonists of the TGF-beta/Smad signaling pathway - cell viability counter screen (AID 1346824); also: nearly all actives have a fitted effect of over 50% in size
Procedure, shortened: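 Cytotoxicity counter-screen run in the same wells as the beta-lactamase Smad reporter read: CellTiter-Glo luminescence after 30 min at room temperature. HEK 293T SBE-bla cells had 5 hr compound exposure at 37 C with TGF-beta1 (0.25 ng/mL stock).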

[4] = qHTS assay to identify small molecule agonists of the TGF-beta/Smad signaling pathway - cell viability counter screen (AID 1346829); also: top concentration of the series differs between compounds; nearly all actives have a fitted effect of over 45% in size
Procedure, shortened: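 Compound-treated SBE-bla HEK 293T cells (5 hr, 37 C) were assessed for viability with CellTiter-Glo in parallel with the reporter read.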

[5] = qHTS assay to identify small molecule agonists of the TGF-beta/Smad signaling pathway (AID 1346859; active = well fitted activation curve with a large enough effect in the signal ratio in the repeat runs, not every such curve was filed as active; the % refers to the signal ratio; also: series mostly up to about 77 µM)
Procedure, shortened: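 After overnight seeding, SBE-bla HEK 293T cells are dosed with compounds in DMSO and kept 5 hr at 37 C, 5% CO2. LiveBLAzer-type FRET substrate is then applied for 2 hr at room temperature.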

[6] = target: Thyrotropin-releasing hormone receptor (Homo sapiens) (UniProt P34981); experiment: qHTS assay to identify small molecule antagonists of the thyrotropin-releasing hormone receptor (TRHR) signaling pathway (AID 1346877; active = well fitted inhibition curve with a large enough effect in the repeat runs, not every such curve was filed as active; also: series mostly up to about 51 µM)
Thyrotropin-releasing hormone receptor (Homo sapiens), sequence (P34981 whole entry, looked up): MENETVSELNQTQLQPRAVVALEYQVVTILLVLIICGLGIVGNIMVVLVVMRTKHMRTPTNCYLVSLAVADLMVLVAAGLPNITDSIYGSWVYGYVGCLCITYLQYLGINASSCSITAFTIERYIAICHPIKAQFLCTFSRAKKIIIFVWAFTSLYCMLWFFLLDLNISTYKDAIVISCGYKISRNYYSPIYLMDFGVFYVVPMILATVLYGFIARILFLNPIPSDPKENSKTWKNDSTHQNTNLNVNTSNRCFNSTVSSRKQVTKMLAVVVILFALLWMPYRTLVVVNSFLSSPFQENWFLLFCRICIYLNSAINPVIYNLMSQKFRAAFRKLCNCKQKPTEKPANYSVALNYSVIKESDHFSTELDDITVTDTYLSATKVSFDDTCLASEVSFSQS
Procedure, shortened: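 Antagonist mode: after a 5 min room-temperature compound exposure, cells were stimulated with 1 nM (final) TRH. Dye-loaded TRHR-HEK293 cells were used, and calcium-dependent fluorescence was followed for 3 min, with 15-point titrations run in triplicate.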

[7] = target: Thyrotropin-releasing hormone receptor (Homo sapiens) (UniProt P34981); experiment: qHTS assay to identify small molecule agonists of the thyrotropin-releasing hormone receptor (TRHR) signaling pathway (AID 1346891; calls by dose curve;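 also: HEK293 cells expressing TRHR with calcium dye readout; series mostly up to about 58 µM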)
Procedure, shortened: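 Compounds were tested as agonists at 15 concentrations, in triplicate, on TRHR-Hek293 cells; calcium-sensitive dye fluorescence was recorded for 3 min following addition.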

[8] = Human pregnane X receptor (PXR) small molecule agonists, qHTS cell viability counter screen (AID 1346977); also: nearly all actives have a fitted effect of over 50% in size; also: potency is read from the fitted curve at half-maximal effect
Procedure, shortened: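 Viability counter screen: CellTiter-Fluor signal in PXR-Luc HepG2 cells, 24hr compound exposure, 37C, 5% CO2.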

[9] = Caspase-3/7 induction in HepG2 cells by small molecules, qHTS assay (AID 1346978); also: nearly all actives have a fitted effect of over 15% in size; also: potency is read from the fitted curve at half-maximal effect
Procedure, shortened: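 Caspase-3/7 induction was measured by Caspase-Glo 3/7 luminescence (30 min, room temperature) after a 17 hr compound exposure of wild-type HepG2 cells seeded at 2,000 per well and pre-incubated 5 hr.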

[10] = Caspase-3/7 induction in CHO-K1 cells by small molecules, qHTS cell viability counter screen (AID 1346979); also: nearly all actives have a fitted effect of over 35% in size; also: potency is read from the fitted curve at half-maximal effect
Procedure, shortened: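 Viability readout by fluorescence (CellTiter-Fluor) on wild-type CHO-K1 cells exposed for 16hr at 37C and 5% CO2 to compounds delivered in DMSO; reagent incubated 1hr before reading.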

[11] = Caspase-3/7 induction in CHO-K1 cells by small molecules, qHTS assay (AID 1346980); also: nearly all actives have a fitted effect of over 15% in size
Procedure, shortened: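 Luminescent Caspase-Glo 3/7 read (30min, room temperature) quantified apoptosis induction. Cells were wild-type CHO-K1, treated with compound for 17hr at 37 C and 5% CO2.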

[12] = Caspase-3/7 induction in HepG2 cells by small molecules, qHTS cell viability counter screen (AID 1346981); also: series mostly up to about 92 µM; nearly all actives have a fitted effect of over 30% in size
Procedure, shortened: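 CellTiter-Fluor fluorescence measured viability in the same wells used for Caspase-Glo 3/7. HepG2 (wild type) at 2,000 cells/well were pre-incubated 5 hr, dosed, and given reagent at 16 hr, with 1 hr further at 37C.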

[13] = target: Cytochrome P450 2D6 (Homo sapiens) (UniProt P10635); experiment: Cytochrome P450 Family 2 Subfamily D Member 6 (CYP2D6) small molecule antagonists: luciferase reporter qHTS assay (AID 1671196); also: nearly all actives have a fitted effect of over 50% in size; also: potency is read from the fitted curve at half-maximal effect
Cytochrome P450 2D6 (Homo sapiens), sequence (P10635 whole entry, looked up): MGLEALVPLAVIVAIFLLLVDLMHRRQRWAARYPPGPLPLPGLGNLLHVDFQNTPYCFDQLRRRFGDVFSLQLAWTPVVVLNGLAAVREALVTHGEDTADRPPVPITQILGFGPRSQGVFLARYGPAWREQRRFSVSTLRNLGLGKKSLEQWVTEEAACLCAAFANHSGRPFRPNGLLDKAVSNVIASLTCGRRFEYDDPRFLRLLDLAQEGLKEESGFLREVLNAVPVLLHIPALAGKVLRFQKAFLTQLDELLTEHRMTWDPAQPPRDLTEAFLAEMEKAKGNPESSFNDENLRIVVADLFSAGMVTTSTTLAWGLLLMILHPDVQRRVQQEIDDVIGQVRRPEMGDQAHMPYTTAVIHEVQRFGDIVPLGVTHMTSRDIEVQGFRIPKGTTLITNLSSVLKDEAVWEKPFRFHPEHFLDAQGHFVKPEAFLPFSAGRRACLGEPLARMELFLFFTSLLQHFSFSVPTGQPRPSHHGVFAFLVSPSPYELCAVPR
Procedure, shortened: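 CYP2D6 activity was followed as luminescence from its luciferin product after a 1 h NADPH-driven reaction at room temperature. Enzyme-substrate mix and compound were pre-incubated for 10 min, and the signal was read 20 min after adding detection reagent.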

[14] = target: Cytochrome P450 2C9 (Homo sapiens) (UniProt P11712); experiment: Cytochrome P450 Family 2 Subfamily C Member 9 (CYP2C9) small molecule antagonists: luciferase reporter qHTS assay (AID 1671198); also: nearly all actives have a fitted effect of over 50% in size; also: potency is read from the fitted curve at half-maximal effect
Cytochrome P450 2C9 (Homo sapiens), sequence (P11712 whole entry, looked up): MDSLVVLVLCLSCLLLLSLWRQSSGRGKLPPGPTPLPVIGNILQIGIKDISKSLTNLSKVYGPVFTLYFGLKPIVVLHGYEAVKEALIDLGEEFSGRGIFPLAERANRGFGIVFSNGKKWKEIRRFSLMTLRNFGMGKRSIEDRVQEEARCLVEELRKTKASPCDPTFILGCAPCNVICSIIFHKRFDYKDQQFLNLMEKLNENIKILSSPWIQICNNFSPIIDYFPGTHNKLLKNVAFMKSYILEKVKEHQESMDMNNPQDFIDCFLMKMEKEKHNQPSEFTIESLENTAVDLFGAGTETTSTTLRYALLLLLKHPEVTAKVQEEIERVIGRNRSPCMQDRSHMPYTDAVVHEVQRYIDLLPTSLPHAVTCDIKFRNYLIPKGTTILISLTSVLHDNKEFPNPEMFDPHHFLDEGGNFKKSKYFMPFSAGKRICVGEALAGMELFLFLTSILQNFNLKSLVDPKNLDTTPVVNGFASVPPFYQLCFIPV
Procedure, shortened: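 Enzyme-substrate mix preincubated with compound 10 min at room temperature; reaction started with NADPH regeneration solution, 1 h 37C. Luminescent luciferin product read after 20 min detection reagent.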

[15] = qHTS assay to identify small molecule agonists of the progesterone receptor (PR) signaling pathway - cell viability counter screen (AID 1346799; calls by dose curve; also: nearly all actives have a fitted effect of over 45% in size)
Procedure, shortened: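 In parallel with the beta-lactamase readout, cytotoxicity toward PR-UAS-bla HEK293T cells was measured by CellTiter-Glo luminescence following 16 hr compound incubation in 2% charcoal-stripped FBS medium.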

[16] = target: Nuclear receptor subfamily 1 group I member 2 (Homo sapiens) (UniProt O75469); experiment: Human pregnane X receptor (PXR) small molecule agonists, qHTS assay (AID 1346982); also: nearly all actives have a fitted effect of over 35% in size; also: potency is read from the fitted curve at half-maximal effect
Nuclear receptor subfamily 1 group I member 2 (Homo sapiens), sequence (O75469 whole entry, looked up): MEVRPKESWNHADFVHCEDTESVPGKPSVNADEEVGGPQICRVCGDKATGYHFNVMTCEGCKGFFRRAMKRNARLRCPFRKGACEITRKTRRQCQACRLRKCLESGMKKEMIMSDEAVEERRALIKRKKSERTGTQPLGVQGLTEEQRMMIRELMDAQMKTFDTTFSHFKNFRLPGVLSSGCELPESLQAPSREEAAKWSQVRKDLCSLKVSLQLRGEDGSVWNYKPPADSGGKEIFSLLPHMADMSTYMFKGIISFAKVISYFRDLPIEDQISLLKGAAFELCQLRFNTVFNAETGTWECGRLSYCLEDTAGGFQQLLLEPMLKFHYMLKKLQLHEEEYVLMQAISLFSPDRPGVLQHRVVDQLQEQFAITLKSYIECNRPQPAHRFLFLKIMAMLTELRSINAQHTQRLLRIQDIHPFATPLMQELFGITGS
Procedure, shortened: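 Agonist mode: luminescence from ONE-Glo after 24 h compound exposure at 37C in HepG2 cells carrying hPXR-responsive CYP3A4 luciferase, plated in charcoal-stripped serum medium 5 h beforehand.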

[17] = target: Cytochrome P450 2C19 (Homo sapiens) (UniProt P33261); experiment: Cytochrome P450 Family 2 Subfamily C Member 19 (CYP2C19) small molecule antagonists: luciferase reporter qHTS assay (AID 1671197); also: nearly all actives have a fitted effect of over 65% in size; also: potency is read from the fitted curve at half-maximal effect
Cytochrome P450 2C19 (Homo sapiens), sequence (P33261 whole entry, looked up): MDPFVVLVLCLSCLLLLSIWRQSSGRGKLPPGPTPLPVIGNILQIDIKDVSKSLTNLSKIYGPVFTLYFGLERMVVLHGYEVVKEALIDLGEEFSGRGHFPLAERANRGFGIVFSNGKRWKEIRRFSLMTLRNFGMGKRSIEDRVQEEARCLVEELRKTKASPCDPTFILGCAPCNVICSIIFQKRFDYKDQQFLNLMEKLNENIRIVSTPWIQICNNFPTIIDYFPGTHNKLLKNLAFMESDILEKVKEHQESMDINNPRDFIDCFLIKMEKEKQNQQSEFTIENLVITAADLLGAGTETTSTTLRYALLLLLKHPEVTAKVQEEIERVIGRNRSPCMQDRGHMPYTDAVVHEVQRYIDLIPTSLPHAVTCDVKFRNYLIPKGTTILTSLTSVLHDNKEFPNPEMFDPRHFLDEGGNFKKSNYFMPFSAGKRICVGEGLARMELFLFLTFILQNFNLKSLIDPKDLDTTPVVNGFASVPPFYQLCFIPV
Procedure, shortened: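 P450-Glo CYP2C19 screening system; proluciferin substrate; DMSO compound stocks; 10 min RT preincubation; NADPH regeneration, 1 h at 37C; luciferin detection reagent, 20 min RT; luminescence as RLU.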

Measured: Potency

C/C=C/C(=O)C1=C(C)CCCC1(C)C
not listed: [15] | [16] | [17]
inactive: all other assays above

CCCCC(CC)COC(=O)c1ccc(O)cc1 (stereo not drawn)
active: [1] 30.5 µM and 27.3 µM | [10] 54.3 µM and 61.1 µM | [16] 24.2 µM and 68.6 µM | [13] 79.4 µM and 22.4 µM | [17] 11.2 µM and 17.8 µM | [14] 31.6 µM and 35.6 µM
not listed: [3] | [8] | [12]
inactive: all other assays above

CNC(=S)NN
active: [1] 8.63 µM | [2] 13.7 µM | [8] 12.2 µM | [9] 61.1 µM | [10] 19.3 µM | [14] 39.9 µM
inactive: [3] | [4] | [5] | [11] | [12]

Clc1ccc(C(c2ccccc2Cl)C(Cl)Cl)cc1 (stereo not drawn)
active: [1] 3.44 µM | [16] 10.9 µM | [17] 1.59 µM and 776 nM | [14] 20 µM and 9.77 µM
not listed: [10] | [13] | [15]
inactive: all other assays above

O=C[C@H](O)[C@H](O)[C@H](O)CO
not listed: [2]
inactive: all other assays above

CCC(C)(C)c1cc(O)c(C(C)(C)CC)cc1O
active: [16] 30.6 µM | [17] 31.7 µM | [14] 63.3 µM
not listed: [5] | [6] | [10] | [12] | [15]
inactive: all other assays above

CC(O)C#CC(C)O (stereo not drawn)
active: [10] 27 µM | [16] 24.1 µM | [13] 35.2 µM
not listed: [3] | [8] | [17]
inactive: all other assays above

O=C1OC(=O)c2cccc3cccc1c23
active: [16] 19.5 µM
not listed: [2]
inactive: all other assays above

CN1[C@@H]2CC[C@@H]1CC(OC(=O)C(CO)c1ccccc1)C2 (stereo partly drawn)
not listed: [6] | [7] | [13] | [14] | [15] | [16] | [17]
inactive: all other assays above

CCC(C)C(=O)OC (stereo not drawn)
not listed: [15] | [16]
inactive: all other assays above

c1ccc2c(c1)CCC2
not listed: [2]
inactive: all other assays above

CC1=CP(=O)(c2ccccc2)CC1 (stereo not drawn)
not listed: [2]
inactive: all other assays above

From PubChem BioAssay (Tox21)
